We go through 1 compound from ChEMBL document CHEMBL1961873, “Compounds: GSK PKIS; Assays: Nanosyn kinase panel” (2012).

Assay [1] has as its target Sphingosine kinase 1 (Homo sapiens) (UniProt Q9NYA1). The settings on record: at 1 µM.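 Also: mean SPHK1 inhibition value reported from the GSK PKIS kinase panel screen.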
The target of assay [2] is T1, Sphingosine kinase 2 (Homo sapiens) (UniProt Q9NRA0).
T1 sequence (whole entry): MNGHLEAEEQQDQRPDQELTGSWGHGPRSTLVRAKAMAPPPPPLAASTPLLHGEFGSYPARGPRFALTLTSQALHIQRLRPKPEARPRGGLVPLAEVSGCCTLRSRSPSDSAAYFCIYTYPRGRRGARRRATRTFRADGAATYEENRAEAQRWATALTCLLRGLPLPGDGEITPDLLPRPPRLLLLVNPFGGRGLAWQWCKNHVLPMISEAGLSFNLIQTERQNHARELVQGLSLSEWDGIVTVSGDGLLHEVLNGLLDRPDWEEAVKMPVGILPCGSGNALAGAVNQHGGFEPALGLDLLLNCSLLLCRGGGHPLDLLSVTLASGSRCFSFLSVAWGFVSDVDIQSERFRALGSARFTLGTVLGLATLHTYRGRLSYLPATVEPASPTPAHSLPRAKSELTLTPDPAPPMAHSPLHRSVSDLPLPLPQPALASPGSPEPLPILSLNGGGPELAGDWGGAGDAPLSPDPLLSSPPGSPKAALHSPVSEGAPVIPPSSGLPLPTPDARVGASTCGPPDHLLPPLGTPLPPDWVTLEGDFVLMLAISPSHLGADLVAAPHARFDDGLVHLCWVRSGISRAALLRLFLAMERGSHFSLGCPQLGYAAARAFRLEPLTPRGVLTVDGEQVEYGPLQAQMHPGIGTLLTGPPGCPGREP
Particulars: at 0.1 µM.

For assay [3], the target named is T1, Sphingosine kinase 2 (Homo sapiens). Particulars: at 1 µM.
The target in assay [4] is Casein kinase II subunit alpha (Homo sapiens) (UniProt P68400). The settings on record: at 0.1 µM.
Assay [5] has the same target. Particulars: at 1 µM.
Assay [6] has as its target T2, Inhibitor of nuclear factor kappa-B kinase subunit alpha (Homo sapiens) (UniProt O15111).
T2 sequence (whole entry): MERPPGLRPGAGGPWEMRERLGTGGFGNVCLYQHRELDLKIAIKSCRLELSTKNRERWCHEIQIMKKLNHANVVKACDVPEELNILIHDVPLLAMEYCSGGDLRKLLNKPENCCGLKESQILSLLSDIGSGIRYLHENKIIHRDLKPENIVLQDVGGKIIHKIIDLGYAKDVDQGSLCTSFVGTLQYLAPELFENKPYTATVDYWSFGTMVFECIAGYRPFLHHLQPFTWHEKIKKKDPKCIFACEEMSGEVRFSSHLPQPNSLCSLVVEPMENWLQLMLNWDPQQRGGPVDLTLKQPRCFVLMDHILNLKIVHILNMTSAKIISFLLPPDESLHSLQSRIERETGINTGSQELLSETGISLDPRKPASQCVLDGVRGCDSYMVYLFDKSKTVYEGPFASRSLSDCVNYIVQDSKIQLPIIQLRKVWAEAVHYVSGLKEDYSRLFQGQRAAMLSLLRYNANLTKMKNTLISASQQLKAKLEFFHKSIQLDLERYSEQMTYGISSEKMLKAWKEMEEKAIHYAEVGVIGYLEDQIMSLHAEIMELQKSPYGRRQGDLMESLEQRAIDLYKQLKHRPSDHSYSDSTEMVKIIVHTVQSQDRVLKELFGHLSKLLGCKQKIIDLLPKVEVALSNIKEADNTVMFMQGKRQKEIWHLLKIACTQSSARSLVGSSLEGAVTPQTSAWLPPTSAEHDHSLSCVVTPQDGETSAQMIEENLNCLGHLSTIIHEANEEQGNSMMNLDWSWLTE
The settings on record: at 0.1 µM.

Assay [7] concerns the target T2, Inhibitor of nuclear factor kappa-B kinase subunit alpha (Homo sapiens). The settings on record: at 1 µM.
Assay [8] concerns the target T3, Inhibitor of nuclear factor kappa-B kinase subunit beta (Homo sapiens) (UniProt O14920).
T3 sequence (whole entry): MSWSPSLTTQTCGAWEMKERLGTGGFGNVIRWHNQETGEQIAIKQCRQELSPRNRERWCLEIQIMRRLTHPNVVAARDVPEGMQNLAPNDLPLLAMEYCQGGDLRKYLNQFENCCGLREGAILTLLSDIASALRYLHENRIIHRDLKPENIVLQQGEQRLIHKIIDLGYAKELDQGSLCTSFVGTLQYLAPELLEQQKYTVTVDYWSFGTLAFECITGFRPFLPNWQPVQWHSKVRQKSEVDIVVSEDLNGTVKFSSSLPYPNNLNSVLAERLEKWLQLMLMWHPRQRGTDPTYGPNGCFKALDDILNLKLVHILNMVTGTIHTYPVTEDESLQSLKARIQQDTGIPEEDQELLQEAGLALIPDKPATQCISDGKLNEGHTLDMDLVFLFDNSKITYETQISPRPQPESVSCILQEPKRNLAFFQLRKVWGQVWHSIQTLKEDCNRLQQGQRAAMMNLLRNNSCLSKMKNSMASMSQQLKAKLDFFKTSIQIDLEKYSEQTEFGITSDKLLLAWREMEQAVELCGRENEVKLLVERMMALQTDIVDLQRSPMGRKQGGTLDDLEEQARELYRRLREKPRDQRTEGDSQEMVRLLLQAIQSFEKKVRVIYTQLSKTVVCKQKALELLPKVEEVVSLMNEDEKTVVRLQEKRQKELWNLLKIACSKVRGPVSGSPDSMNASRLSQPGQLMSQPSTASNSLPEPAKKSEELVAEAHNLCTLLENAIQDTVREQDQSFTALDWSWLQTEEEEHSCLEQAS
The settings on record: at 0.1 µM.

Assay [9] deals with T3, Inhibitor of nuclear factor kappa-B kinase subunit beta (Homo sapiens). Particulars: at 1 µM.
The target of assay [10] is T4, Inhibitor of nuclear factor kappa-B kinase subunit epsilon (Homo sapiens) (UniProt Q14164).
T4 sequence (whole entry): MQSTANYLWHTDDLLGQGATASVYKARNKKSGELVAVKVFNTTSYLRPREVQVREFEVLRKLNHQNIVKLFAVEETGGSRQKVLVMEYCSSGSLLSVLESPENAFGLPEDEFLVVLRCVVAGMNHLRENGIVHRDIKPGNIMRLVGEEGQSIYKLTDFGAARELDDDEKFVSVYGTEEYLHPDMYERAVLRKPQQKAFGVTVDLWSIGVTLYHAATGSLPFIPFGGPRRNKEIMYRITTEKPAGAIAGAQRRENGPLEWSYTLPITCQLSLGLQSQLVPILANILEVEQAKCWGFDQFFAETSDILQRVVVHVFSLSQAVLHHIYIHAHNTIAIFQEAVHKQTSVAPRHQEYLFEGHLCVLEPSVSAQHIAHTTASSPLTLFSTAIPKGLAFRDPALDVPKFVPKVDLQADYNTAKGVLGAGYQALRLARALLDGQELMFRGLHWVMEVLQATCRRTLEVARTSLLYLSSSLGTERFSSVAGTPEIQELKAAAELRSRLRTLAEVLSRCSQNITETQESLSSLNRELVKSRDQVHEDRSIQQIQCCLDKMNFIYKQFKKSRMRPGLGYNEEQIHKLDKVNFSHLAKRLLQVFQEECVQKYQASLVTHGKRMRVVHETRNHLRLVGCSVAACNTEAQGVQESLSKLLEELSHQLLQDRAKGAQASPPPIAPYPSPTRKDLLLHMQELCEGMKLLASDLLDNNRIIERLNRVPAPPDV
The settings on record: at 0.1 µM.

Assay [11] has as its target T4, Inhibitor of nuclear factor kappa-B kinase subunit epsilon (Homo sapiens). Particulars: at 1 µM.
Assay [12] has as its target T5, Serine/threonine-protein kinase Nek1 (Homo sapiens) (UniProt Q96PY6).
T5 sequence (whole entry): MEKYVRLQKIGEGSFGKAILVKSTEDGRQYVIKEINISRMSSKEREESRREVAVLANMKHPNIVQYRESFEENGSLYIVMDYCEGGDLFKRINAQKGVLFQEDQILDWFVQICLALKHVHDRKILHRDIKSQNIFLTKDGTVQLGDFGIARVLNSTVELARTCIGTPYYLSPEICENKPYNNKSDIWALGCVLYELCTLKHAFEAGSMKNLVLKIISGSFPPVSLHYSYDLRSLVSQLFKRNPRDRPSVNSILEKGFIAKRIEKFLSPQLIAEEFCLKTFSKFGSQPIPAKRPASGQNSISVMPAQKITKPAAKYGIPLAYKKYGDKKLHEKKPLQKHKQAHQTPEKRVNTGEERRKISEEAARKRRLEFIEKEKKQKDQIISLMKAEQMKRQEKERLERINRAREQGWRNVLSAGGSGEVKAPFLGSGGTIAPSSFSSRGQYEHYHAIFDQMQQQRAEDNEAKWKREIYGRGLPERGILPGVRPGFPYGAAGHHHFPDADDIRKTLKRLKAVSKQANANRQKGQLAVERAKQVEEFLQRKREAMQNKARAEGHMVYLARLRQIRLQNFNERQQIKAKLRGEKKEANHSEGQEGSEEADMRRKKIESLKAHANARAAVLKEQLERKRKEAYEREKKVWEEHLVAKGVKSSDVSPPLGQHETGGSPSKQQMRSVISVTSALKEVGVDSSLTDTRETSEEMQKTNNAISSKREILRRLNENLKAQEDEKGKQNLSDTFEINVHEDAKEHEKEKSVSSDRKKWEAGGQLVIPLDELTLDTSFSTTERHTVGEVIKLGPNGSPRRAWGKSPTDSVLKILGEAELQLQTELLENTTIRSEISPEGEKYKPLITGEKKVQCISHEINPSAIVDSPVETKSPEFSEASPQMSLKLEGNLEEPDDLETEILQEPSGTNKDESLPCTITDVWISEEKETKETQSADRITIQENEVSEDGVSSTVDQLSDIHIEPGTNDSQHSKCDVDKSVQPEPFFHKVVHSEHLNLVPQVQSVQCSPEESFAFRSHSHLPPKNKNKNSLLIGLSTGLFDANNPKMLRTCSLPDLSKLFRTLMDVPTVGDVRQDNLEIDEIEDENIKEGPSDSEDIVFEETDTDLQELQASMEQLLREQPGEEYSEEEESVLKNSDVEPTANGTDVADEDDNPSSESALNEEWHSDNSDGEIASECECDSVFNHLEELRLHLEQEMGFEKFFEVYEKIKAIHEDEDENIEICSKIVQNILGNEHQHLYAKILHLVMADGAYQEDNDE
Particulars: at 0.1 µM.

The target in assay [13] is T5, Serine/threonine-protein kinase Nek1 (Homo sapiens). Particulars: at 1 µM.
For assay [14], the target named is T6, Serine/threonine-protein kinase Nek2 (Homo sapiens) (UniProt P51955).
T6 sequence (whole entry): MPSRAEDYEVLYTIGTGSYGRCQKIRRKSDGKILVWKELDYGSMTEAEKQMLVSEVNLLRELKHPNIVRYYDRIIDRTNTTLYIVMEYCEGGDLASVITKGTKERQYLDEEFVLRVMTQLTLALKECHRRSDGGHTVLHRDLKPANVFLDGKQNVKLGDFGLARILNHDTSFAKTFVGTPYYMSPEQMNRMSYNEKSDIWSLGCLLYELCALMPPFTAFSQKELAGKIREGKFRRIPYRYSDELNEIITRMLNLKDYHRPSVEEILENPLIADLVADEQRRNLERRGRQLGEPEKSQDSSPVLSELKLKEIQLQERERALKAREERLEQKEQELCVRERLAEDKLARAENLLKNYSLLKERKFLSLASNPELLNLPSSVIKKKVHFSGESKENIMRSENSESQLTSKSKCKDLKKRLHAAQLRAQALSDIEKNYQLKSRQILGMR
Particulars: at 0.1 µM.

Assay [15] has as its target T6, Serine/threonine-protein kinase Nek2 (Homo sapiens). The settings on record: at 1 µM.
For assay [16], the target named is Serine/threonine-protein kinase Nek6 (Homo sapiens) (UniProt Q9HC98). Particulars: at 0.1 µM.
The target is the same in assay [17]. The settings on record: at 1 µM.
Assay [18] addresses Serine/threonine-protein kinase Nek7 (Homo sapiens) (UniProt Q8TDX7). Particulars: at 0.1 µM.
Assay [19] has the same target. The settings on record: at 1 µM.
For assay [20], the target named is T7, Serine/threonine-protein kinase Nek9 (Homo sapiens) (UniProt Q8TD19).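 Also: reported value is the mean percent inhibition of NEK9.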
T7 sequence (whole entry): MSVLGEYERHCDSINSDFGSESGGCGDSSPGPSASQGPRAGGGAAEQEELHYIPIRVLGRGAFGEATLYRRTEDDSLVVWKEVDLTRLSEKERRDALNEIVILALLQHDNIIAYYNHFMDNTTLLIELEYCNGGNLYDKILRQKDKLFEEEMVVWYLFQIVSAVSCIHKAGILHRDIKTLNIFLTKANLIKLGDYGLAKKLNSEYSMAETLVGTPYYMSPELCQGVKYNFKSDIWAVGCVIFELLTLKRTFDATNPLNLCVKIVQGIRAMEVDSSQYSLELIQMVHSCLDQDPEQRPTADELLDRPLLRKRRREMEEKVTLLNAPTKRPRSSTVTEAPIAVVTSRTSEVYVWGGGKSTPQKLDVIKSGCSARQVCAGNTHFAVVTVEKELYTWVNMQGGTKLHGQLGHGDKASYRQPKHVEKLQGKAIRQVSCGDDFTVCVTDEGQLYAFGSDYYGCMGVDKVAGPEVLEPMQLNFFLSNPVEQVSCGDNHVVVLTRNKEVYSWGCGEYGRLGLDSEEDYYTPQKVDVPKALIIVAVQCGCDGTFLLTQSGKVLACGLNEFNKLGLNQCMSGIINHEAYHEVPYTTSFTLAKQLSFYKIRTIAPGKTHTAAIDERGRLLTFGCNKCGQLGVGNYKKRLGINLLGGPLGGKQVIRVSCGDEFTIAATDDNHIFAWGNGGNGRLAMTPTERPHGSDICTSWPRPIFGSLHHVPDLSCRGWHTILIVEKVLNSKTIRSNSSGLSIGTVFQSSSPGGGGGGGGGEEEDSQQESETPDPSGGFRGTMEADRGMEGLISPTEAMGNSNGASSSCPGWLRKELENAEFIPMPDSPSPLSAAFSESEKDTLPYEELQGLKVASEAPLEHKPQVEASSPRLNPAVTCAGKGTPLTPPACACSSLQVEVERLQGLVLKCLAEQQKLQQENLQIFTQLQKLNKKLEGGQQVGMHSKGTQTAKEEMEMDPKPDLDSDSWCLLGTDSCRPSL
The settings on record: at 0.1 µM.

Sequence of Serine/threonine-protein kinase Nek7 (Homo sapiens) (Q8TDX7 whole entry, looked up): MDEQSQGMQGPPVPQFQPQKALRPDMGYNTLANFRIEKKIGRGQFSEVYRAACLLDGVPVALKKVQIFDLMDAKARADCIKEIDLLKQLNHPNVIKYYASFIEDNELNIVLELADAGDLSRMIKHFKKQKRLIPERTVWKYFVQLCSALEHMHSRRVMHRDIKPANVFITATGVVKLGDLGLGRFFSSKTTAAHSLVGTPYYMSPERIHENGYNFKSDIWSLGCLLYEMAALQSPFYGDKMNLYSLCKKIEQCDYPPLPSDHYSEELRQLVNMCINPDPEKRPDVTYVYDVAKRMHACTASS
Sequence of Casein kinase II subunit alpha (Homo sapiens) (P68400 whole entry, looked up): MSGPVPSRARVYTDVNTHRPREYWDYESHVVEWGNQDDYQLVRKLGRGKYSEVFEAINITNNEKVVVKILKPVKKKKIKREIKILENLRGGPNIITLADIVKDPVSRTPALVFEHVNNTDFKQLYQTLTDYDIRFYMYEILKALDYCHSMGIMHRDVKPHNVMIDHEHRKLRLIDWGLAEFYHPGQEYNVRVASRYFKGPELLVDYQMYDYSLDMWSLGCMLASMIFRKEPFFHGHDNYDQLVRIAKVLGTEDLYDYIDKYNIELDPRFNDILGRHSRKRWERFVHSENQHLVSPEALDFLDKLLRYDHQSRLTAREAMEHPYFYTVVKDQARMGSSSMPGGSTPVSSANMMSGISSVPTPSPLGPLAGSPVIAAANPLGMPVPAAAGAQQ
Sequence of Serine/threonine-protein kinase Nek6 (Homo sapiens) (Q9HC98 whole entry): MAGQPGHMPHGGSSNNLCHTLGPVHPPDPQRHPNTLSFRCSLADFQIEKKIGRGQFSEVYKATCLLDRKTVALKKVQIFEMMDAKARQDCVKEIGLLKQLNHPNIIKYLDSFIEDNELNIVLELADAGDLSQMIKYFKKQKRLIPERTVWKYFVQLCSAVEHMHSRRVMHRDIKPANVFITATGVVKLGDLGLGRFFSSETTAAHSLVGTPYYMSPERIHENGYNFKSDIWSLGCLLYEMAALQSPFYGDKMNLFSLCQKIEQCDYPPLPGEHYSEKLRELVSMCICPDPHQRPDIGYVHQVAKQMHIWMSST
Sequence of Sphingosine kinase 1 (Homo sapiens) (Q9NYA1 whole entry): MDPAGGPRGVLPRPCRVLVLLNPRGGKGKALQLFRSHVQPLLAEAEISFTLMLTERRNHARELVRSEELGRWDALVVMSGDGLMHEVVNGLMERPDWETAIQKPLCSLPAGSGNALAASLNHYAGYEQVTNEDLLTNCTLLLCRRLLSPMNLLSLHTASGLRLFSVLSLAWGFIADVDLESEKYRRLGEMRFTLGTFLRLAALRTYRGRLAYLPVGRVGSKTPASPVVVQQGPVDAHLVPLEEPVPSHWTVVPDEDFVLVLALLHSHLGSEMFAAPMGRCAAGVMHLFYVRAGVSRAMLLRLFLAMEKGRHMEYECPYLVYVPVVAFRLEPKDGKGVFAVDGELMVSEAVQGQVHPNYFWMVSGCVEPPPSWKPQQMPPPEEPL

The term inhibition denotes the relative decrease from the control value, in per cent. Regarding `C[C@@H](Oc1cc(-n2cnc3ccc(OC4CCN(C)CC4)cc32)sc1C(N)=O)c1ccccc1Cl`, the inhibition was -0.63% in [1]; -0.31% in [2]; -1.96% in [3]; 8.71% in assay [4]; 7.82% in [5]; 6.24% in assay [6]. Besides, the inhibition in [7] amounted to 7.13%; in assay [8] it was 7.4%; in [9] it was 4.96%; in assay [10], 5.46%; in assay [11], 6.16%; in assay [12], 9.13%. In addition, the inhibition in assay [13] was 38.1%; in [14], 10.1%; in assay [15], 39.5%; in [16] it was -0.34%; in [17], 2.21%; in [18] it was 3.24%. Also, the inhibition in [19] was 8.62%; in [20] it was 62%.
